# Source: PubChem
# Pf growth 96h – Primary qHTS for delayed death inhibitors of the malarial parasite plastid, 96 hour incubation | AID 504834, 2011 | 320,000 compounds, 6.9% hits | Potency, µM (doses to about 28.7 µM), actives largely listed as inhibitors | P. falciparum luciferase reporter growth, 96 h
#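 96 h incubation, 37 C, 5% CO2, of luciferase-reporter P. falciparum-infected RBCs (2% hematocrit, 0.05% parasitemia final) with test compounds; endpoint luminescence.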
# Giardia FBPA inh – qHTS Assay for Inhibitors of Fructose-1,6-bisphosphate Aldolase from Giardia Lamblia; AID 2451, 2010; Potency, µM (highest dose often 59.6 µM), actives largely listed as inhibitors; A8B2U2; 290,000 compounds, 0.71% hits; purified Giardia FBPA; note: nearly all actives have a fitted effect of over 55% in size
# Target sequence (A8B2U2 whole entry, looked up): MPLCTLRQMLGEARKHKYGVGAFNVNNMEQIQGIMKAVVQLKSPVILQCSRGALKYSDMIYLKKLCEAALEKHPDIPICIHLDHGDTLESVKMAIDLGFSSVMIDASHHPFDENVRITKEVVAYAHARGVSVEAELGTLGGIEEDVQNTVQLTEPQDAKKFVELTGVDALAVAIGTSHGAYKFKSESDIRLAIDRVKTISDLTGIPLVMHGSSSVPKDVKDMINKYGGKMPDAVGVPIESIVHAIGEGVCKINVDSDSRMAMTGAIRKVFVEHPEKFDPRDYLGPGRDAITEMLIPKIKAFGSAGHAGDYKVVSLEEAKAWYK
#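 40 nM FBPA preincubated 10 min at RT with compound (up to 57.5 uM final), then substrate plus GAPDH/TPI/NAD/arsenate coupling and diaphorase/resazurin added. Fluorescence read after 20 min at RT, 525/598 nm.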
# Shiga inhibitor – A qHTS for Small Molecule Inhibitors of Shiga Toxin; Vero cells, Shiga toxin protein synthesis inhibition reporter; inhibition, % at 38.7 µM; 290,000 compounds, 9.2% hits; AID 2315, 2010; in the data active = inhibition mostly above about 28%, no sharp cut-off; inactive = mostly below about 43%
# NS1 function inh – qHTS Assay for Inhibitors of Influenza NS1 Protein Function. Potency, µM (doses to about 46.1 µM). 270,000 compounds, 0.4% hits; calls by dose curve; note: actives are rising curves; nearly all actives have a fitted effect of over 50% in size
#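 S. cerevisiae expressing influenza A NS1, grown in glucose, washed, then diluted 1:100 into pH 6.0 -URA galactose medium with 23 nl compound. Growth recovery read as OD600; NS1-free strain serves as control.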
# Cycloheximide cs – Cycloheximide Counterscreen for Small Molecule Inhibitors of Shiga Toxin. cell reporter, cycloheximide protein synthesis inhibition counterscreen. max response, %. 300,000 compounds, 12% hits; in the data active = max response mostly above about 13%, no sharp cut-off; inactive = mostly below about 14%; note: read at 38.3 µM for the half of the compounds with a filed dose
# Pf growth 48h – Primary qHTS for delayed death inhibitors of the malarial parasite plastid, 48 hour incubation | P. falciparum luciferase growth in erythrocytes, 48 h | Potency, µM (series often up to 28.7 µM), usual class: inhibitors | 310,000 compounds, 5.9% hits
#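 Compounds are pin-transferred into medium, infected erythrocytes (2% hematocrit, 0.1% parasitemia final) are added, and plates sit one parasite generation at 37 C in 5% CO2. Detection reagent is then added and luminescence measured.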
# A number is an active result; . = inactive; ? = inconclusive; / = not tested or not shown; [ ] = another dose, or the depositor's remark. A selection: hits, their analogues and other compounds. The true share with any hit is near 21%. Unless noted, calls come from the whole dose curve; as a rule, active = well fitted curve in the direction sought with a large enough effect; inconclusive = small, poorly fitted or top-dose-only effect, or another doubt; inactive = no such curve, though single readings can be large; an effect the other way counts as inactive or inconclusive.
SMILES,Pf growth 96h,Giardia FBPA inh,Shiga inhibitor,NS1 function inh,Cycloheximide cs,Pf growth 48h
CN(Cc1ccsc1)C(=O)CCc1nnc(Cc2c[nH]c3ccccc23)o1,?,.,.,.,.,.
COCC(C)Nc1nc(C)c(C(C)=O)s1 (configuration not stated),.,.,.,/,.,.
Cc1ccccc1Cn1nc(C)c(NC(=O)c2cc(CC(C)C)on2)c1C,.,.,.,.,.,.
COc1ccc(NC(=O)Nc2ccc(N(C)C)cc2)cc1,/,.,97.3,.,29.5,.
O=C(CSc1nnc(-c2ccccc2)o1)Nc1ccccc1F,.,.,.,.,22.9,/
CC(C)=CCC1=C(O)[C@](O)(CC=C(C)C)C(=O)C(C(=O)CC(C)C)=C1O,/,.,/,/,/,/
CC(C)(C)c1ccc(S(=O)(=O)N2CCc3nc4ccccc4c(C(=O)O)c3C2)cc1,.,.,.,.,.,.
O=C(c1cc(-c2cccs2)on1)N1CCN(C(c2ccccc2)c2ccccc2)CC1,.,.,.,.,.,6.6µM
COc1ccccc1CC(=O)Nc1ccc(NC(=O)c2cccs2)cc1,?,.,.,.,.,.
Cc1cccc(OCc2nc3c4c(ncn3n2)-c2ccccc2CC42CCCC2)c1,?,.,.,.,.,.
CCOC(=O)C1=C(C)NC2=C(C(=O)CCC2)C1c1ccsc1 (configuration not stated),.,.,.,.,.,.
Cc1nc2cc(Nc3ccncc3)ccc2s1,?,.,.,/,.,.[5.75 µM]
CCOc1ccc(C(C)C)cc1S(=O)(=O)N1CCN(C(=O)c2ccco2)CC1,.,.,.,.,.,?
CC(C)N1CCC(NC(=O)Nc2ccc3c(c2)OCO3)CC1,.,.,.,.,28.7,.
CCCCNC(=O)c1cc2c(=O)n(CC)c3ccccc3c2s1,6.6µM,.,.,.,.,.[0.00184 µM]
O=C(NNC(=S)NC1CC2C=CC1C2)c1cccnc1 (configuration not stated),.,.,.,.,.,.
COc1ccc(-c2cn3cccc(C)c3n2)cc1Br,.,.,150.3,.,76.0,.
O=C(Nc1ccc(F)cc1)C(Cc1ccccc1)n1cccc1 (configuration not stated),?,.,.,.,.,.
O=C(CSc1ccc(-c2ccc(F)cc2)nn1)N1CCCc2ccccc21,?,.,.,.,.,.
CC(=O)N1c2ccc(S(=O)(=O)N3CCCCC3)cc2CC1C(=O)Nc1ccc(C)cc1 (configuration not stated),?,/,.,.,.,.
CCOC(=O)c1cc(-c2nnc(SCC(=O)Nc3ccc(F)cc3)o2)c(C)nc1C,11.7µM,.,.,.,.,/
CCC(C)Nc1nc2c(c(=O)n(C)c(=O)n2C)n1Cc1ccc(Cl)cc1 (configuration not stated),6.6µM,.,.,.,.,?
Nc1ccccc1-c1nnc2n1CCCCC2,.,.,.,.,.,.
c1ccc(-n2cc(CNCCc3cscn3)c(-c3ccc4c(c3)OCO4)n2)cc1,.,.,.,.,.,?
CC(=O)C1=C(O)C(=O)N(c2cc(C(C)(C)C)on2)C1c1ccc(Br)cc1 (configuration not stated),/,.,.,.,.,10.4µM
SMILES,Pf growth 96h,Giardia FBPA inh,Shiga inhibitor,NS1 function inh,Cycloheximide cs,Pf growth 48h
CCCCNC(=O)CSc1nc2ccsc2c(=O)n1C1CCN(C(=O)OCC)CC1,2.08µM,.,.,.,.,?
CCOc1ccc(C(C)=O)cc1COc1ccc(C)nc1[N+](=O)[O-],.,.,.,.,.,.
COc1ccc(N2CCN(C(c3cc4cc(C)ccc4[nH]c3=O)c3nnnn3Cc3ccccc3)CC2)cc1 (configuration not stated),3.7µM,?,.,.,.,/
CCN1C(=O)[C@@H]2[C@@H](c3ccc(SC4CCCCC4)cc3)N3CCC[C@@]3(C(=O)OC)[C@@H]2C1=O,9.3µM,/,/,/,/,13µM
CCOC(=O)Cc1c(C)[nH]n(-c2ccccc2)c1=O,.,.,.,.,.,?
COc1ccc(NC(=O)COC(=O)C2CC3C=CC2C3)cc1 (configuration not stated),.,.,42,.,20,.
C#CCOc1ccccc1/C=N/NC(=O)c1ccccc1OCc1ccccc1,10µM,/,.,.,.,?
COc1ccc(OCc2nnc(SCC(=O)N3CCCc4ccccc43)n2-c2ccc(C)cc2)cc1,/,.,.,.,.,12µM
COC(=O)c1c(NC(=O)CN2CCN(c3ccccc3OC)CC2)c2c(C)cccc2n1C,.,.,.,.,.,/
Cc1ccc(S(=O)(=O)NC(C)C(c2cccs2)N2CCN(C)CC2)cc1 (configuration not stated),10µM,.,.,.,.,.
Cc1cc(NC(=O)CSc2nnc(COc3ccccc3)n2Cc2ccco2)no1,8.3µM,.,.,.,.,.
CC(C)(Oc1ccc(Cl)cc1)C(=O)NNC(=O)c1ccc(Br)o1,.,/,.,.,15,.
COc1ccccc1NC=C1C(=O)OC(C)(C)OC1=O,?,.,82.0,.,36.5,.
C(/C=C/c1ccco1)=N/N1CCN(c2ccccc2)CC1,.,.,106,.,34,.
c1ccc(NC2=Nc3cccc4cccc2c34)cc1,.,.,.,/,21.5,.
CC(C)c1ccc(CNNC(=O)c2ccccc2)cc1,.,.,75,.,52,.
Cc1cccc(NC(=O)[C@H](NC(=O)[C@@H]2Cc3ccccc3CN2)c2ccccc2)c1,?,/,.,.,26,.
O=C(O)C[C@H]1OCC=C2C[N@@+]3([O-])CC[C@]45c6ccccc6N[C@@H]4[C@@H]1[C@H]2C[C@H]53,/,/,/,.,/,/
Cc1cccc(CCNC(=O)CCS(=O)(=O)c2ccc(Br)cc2)c1,?,.,.,/,.,.
CCOc1ccc(C(=O)NCCCCNC(=O)c2ccc(OCC)cc2)cc1,.,.,.,.,.,.
COc1cc2c(C(=O)N3CCN(C)CC3)c(C)n(C)c2cc1Br,.,.,.,.,.,.
CCC1=C2CC[C@H]3C(=O)N(CC(=O)OC)C(=O)[C@H]3[C@H]2[C@@]2(C)C(=O)N(Cc3ccccc3)C(=O)N2C1=O,/,.,/,/,/,/
CCOC(=O)c1nnn(CC(=O)N2N=C(c3ccccc3)CC2c2ccccc2)c1C(=O)OCC (configuration not stated),?,.,.,.,.,12µM
O=C(NC12CC3CC(CC(C3)C1)C2)OCCNC1CCCCC1,10µM,.,.,.,.,?
O=C(Nc1ccccc1C(=O)Nc1ccccc1C(=O)NCc1ccco1)c1ccco1,/,.,.,.,.,8.28µM
CC1Oc2ccccc2N(CC(=O)NCCCN2CCOCC2)C1=O (configuration not stated),.,/,.,?,.,.
CC(C)(C)N(Cc1ccccc1)C(=O)CN1C(=O)c2ccccc2C1=O,.,.,55,.,38,.
CCn1nccc1C(=O)Nc1nccs1,.[5.75 µM],.,.,.,.,.
